# An excerpt weighted towards active compounds, which were near 4.8% of everything screened.
# hcDAF12 agonist – activates DAF-12 receptor from parasite H. contortus. hit rate 1.4% among 370,000. HEK293 hcDAF-12 lit1-tk-luc reporter, luminescence; 0% DMSO, 100% Δ7-dafachronic acid. activation, % at 6.8 µM;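 active = activation above the mean of all tested compounds plus 3 SD, cut at about 5.5% in these data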;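 also: 100% = response to 3 µM Δ7-dafachronic acid high control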
# SMARCA2 activ – activators of SMARCA2 function; MG213 cells, MMTV-luciferase reporter, dexamethasone, overnight; activation, % at 9.1 µM; hit rate 1% among 370,000; in the data active = activation above about 7.8%;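 also: 0% = vehicle wells and 100% = reference activator wells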
# hgDAF12 agonist – activates the H. glycines DAF-12 receptor ligand-binding domain; HEK293 GAL4-hgDAF12 UAS-luciferase reporter, agonist luminescence; normalized to butyrate control; activation, % at 6.8 µM; hit rate 1.8% among 370,000;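 active = activation above a cutoff set at the mean of all screened compounds plus 3 SD, cut at about 10% in these data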;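 also: 0% = DMSO wells and 100% = sodium butyrate wells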
# DAX1 inh-1 – DAX1 (NR0B1) inhibition, primary screen; HEK293T StAR-luciferase reporter, SF-1/DAX-1 repression relief; inhibition, % at 6.8 µM; hit rate 1.1% among 370,000;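 active = inhibition above the mean over all tested compounds plus 3 SD, cut at about 3.6% in these data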;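 also: 0% = DAX-1 cells with DMSO and 100% = cells lacking DAX-1 with DMSO; higher inhibition means more luminescence from relief of DAX-1 repression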
# DAX1 inh-2 – NR0B1 (DAX1) inhibition. AID 504766. P51843. hit rate 0.99% among 340,000. inhibition, % at 6.75 µM. HEK293 Gal4-DAX1 luciferase reporter, luminescence;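 active = inhibition above the mean over all tested compounds plus 3 SD, cut at about 4.2% in these data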;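 also: 0% = DAX1-transfected cells with DMSO and 100% = empty-vector control cells with DMSO; inhibition shows as a rise in luminescence from relieved DAX1 repression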
# Target sequence (P51843 207-470 limits assumed): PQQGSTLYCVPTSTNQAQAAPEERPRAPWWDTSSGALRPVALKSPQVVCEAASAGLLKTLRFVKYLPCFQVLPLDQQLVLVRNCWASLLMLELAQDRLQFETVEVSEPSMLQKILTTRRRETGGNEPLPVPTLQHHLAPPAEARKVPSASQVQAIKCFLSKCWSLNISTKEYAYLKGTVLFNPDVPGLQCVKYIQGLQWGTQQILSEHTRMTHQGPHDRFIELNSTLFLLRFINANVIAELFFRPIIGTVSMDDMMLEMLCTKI
# ssDAF-12 act – activators of S. stercoralis DAF-12 nuclear receptor; hit rate 1% among 370,000; activation, % at 6.8 µM; HEK293 ssDAF-12/GRIP1 lit1-tk-luc reporter, luminescence; % of 3 µM dafachronic acid response;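 active = activation above the mean over all tested compounds plus 3 SD, cut at about 0.9% in these data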;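 also: 0% = DMSO-only wells and 100% = 3 µM delta7-dafachronic acid wells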
# * marks the source's active call; other numbers are inactive results; . = no result given.
SMILES,hcDAF12 agonist,SMARCA2 activ,hgDAF12 agonist,DAX1 inh-1,DAX1 inh-2,ssDAF-12 act
CCCCn1c(CN2CCOCC2)nc2c1c(=O)n(C)c(=O)n2C,0,-1,11*,0,0,-1
CCNC(=S)N1CCC(n2cnc3ccccc32)CC1,1,0,-3,0,4.6*,-2
CCOC(=O)c1sc(Nc2nc(C)cc(OC)n2)nc1C,5,-2,-1,0,4.5*,-1
O=C(Nc1ccccc1C(=O)NC(Cc1ccccc1)C(=O)NC1CCCCC1)c1ccccc1 (centres undefined),-1,-3,0,1,0,-1
O=C(O)c1cccc2c1-c1ccccc1/C2=N\Nc1ccccc1,4,5,8,1,5.4*,0
CC(C)c1ccc(NC(=O)N(CCc2nc3ccccc3[nH]2)C2CCCC2)cc1,3,2,0,0,1,0.9*
CCCNC(=O)c1csc(Nc2cccc3ccccc23)n1,1,-4,1,0,-2,-1
O=C(NNC(=S)Nc1ccc(F)cc1)c1cccc([N+](=O)[O-])c1,1,-1,1,0,1,1.8*
Cn1c(Cc2ccccc2)nnc1SCc1ccc(C(=O)O)cc1,0,0,-1,-1,2,-1
COc1cc(C(=O)Oc2c(OC)cc(C(=S)N3CCOCC3)cc2OC)cc(OC)c1OC,-1,-1,-3,0,5.0*,-2
CCC(C)(C(=O)NC1CCCCC1)N(Cc1cccs1)C(=O)c1ccccn1 (centres undefined),0,-3,-2,0,1,-1
O=C1Nc2ccc(F)cc2C12Nc1ccccc1-c1nnc(SCc3ccccc3)nc1O2 (centres undefined),5.6*,3,0,0,0,-1
O=C(N/N=C/c1ccc(O)cc1)c1cc(C23CC4CC(CC(C4)C2)C3)[nH]n1,-1,0,1,1,-1,1.0*
CCOc1ccc(Nc2cc(C)nc3c(C)cccc23)cc1,-2,-1,-2,0,4.9*,-2
Cc1ccccc1/C=N/Nc1ncnc2nc[nH]c12,0,0,1,0,1,-1
c1ccc(CSc2ccc(-c3cccs3)nn2)nc1,0,3,12*,3.8*,1,-1
COCCN(C(=O)COC(=O)CCc1nc2ccccc2s1)c1c(N)n(Cc2ccccc2)c(=O)[nH]c1=O,1,-1,1,0,0,-1
CCCNC(=O)C1(C)CCN(Cc2ccc(-n3ccnc3)cc2)C1 (centres undefined),-1,-3,-1,1,.,-1
COc1ccc(OC(=O)c2cnn(-c3ccccc3)c2C)cc1,3,7,13*,2,2,0
Cc1cccc(N2CCN(C(=O)c3cc(S(=O)(=O)N4CCOCC4)cn3C)CC2C)c1 (centres undefined),-1,-1,0,1,0,-1
COc1ccccc1CNC(=O)Cc1cc(=O)[nH]c(=O)[nH]1,2,0,0,0,1,-1
CC(=O)Nc1ccc(C(=O)COC(=O)c2c(C)noc2C)c(F)c1,-1,-2,1,1,-1,-2
Cc1ccc(S(=O)(=O)N(C)C[C@H]2OCCCC[C@@H](C)Oc3ccc(N(C)C)cc3C(=O)N([C@H](C)CO)C[C@@H]2C)cc1,0,2,0,1,0,-2
COc1ccc(CCNC(=O)C/C(C)=N/NC(=O)c2ccc(N)cc2)cc1OC,4,4,6,1,1,0.9*
Cc1ccc(N(CC(=O)NCCc2ccccc2)C(=O)CCC(=O)Nc2cc(C)ccn2)cc1,1,0,0,0,5.4*,-1
COCCNc1cnn(-c2ccccc2)c(=O)c1Cl,2,-3,1,0,4.9*,-2
Cc1noc(NS(=O)(=O)c2ccc(N3C(=O)c4ccccc4C3=O)cc2)c1C,-1,-4,1,0,1,-1
CC(=O)C1=C(O)C(=O)OC1c1ccc(C)cc1 (centres undefined),-1,-2,-3,0,3,-1
c1ccc(CSc2ncnc3sccc23)cc1,-1,3,4,-1,0,-2
COc1cccc(CNC(=O)c2cccc(NC(=O)C3=C(C)OCCS3)c2)c1,0,-2,-4,-1,-1,-1
